TRPM1 prom inh = inhibitors of MITF-driven TRPM1 promoter in melanoma cells. SK-MEL-5 TRPM1 promoter luciferase, 24 h. inhibition, % at 12.5 µM. 330,000 compounds, 0.83% hits. AID 488899;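 active = mean inhibition across replicates of 60% or more, whatever share of single replicates reaches that level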
Jurkat NFkB inh = lowers PMA/ionomycin-induced NF-kB signal in Jurkat cells | PMA/ionomycin-induced NF-kB luciferase reporter, luminescence | inhibition, % at 4 µM | 330,000 compounds, 0.53% hits; in the data active = inhibition above about 50%
Shn3 inh set2 = Schnurri-3 reporter inhibition in Clone20 osteoblasts. AID 588674. Clone20 osteoblast Shn3 3'UTR firefly luciferase, 24 h. inhibition, % at 12.5 µM. 360,000 compounds, 0.52% hits;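 active = mean inhibition of at least 75% with every replicate also reaching 75%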;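 also: 0% = median of neutral control wells and 100% = pilot-screen positive control compound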
LMP1 NFkB inh = Epstein-Barr LMP1 NF-kappaB reporter inhibition; inhibition, % at 12.5 µM; LMP1-induced NF-kappaB luciferase reporter cells, luminescence; 350,000 compounds, 0.69% hits; in the data active = inhibition above about 41%;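 also: 0% = neutral control wells and 100% = reference inhibitor control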
Gli-Sufu antag = Gli-Sufu pathway antagonism. Sufu-KO-LIGHT fibroblasts, Gli luciferase reporter luminescence. inhibition, % at 5 µM. 340,000 compounds, 0.74% hits;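 active = inhibition above about 55%, limit read from the data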;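 also: 0% = DMSO-treated cells and 100% = wells with medium but no cells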
697 NFkB inh = lowers PMA/ionomycin-induced NF-kB signal in 697 B cells. AID 435022. 697 B-cell NF-kB luciferase reporter, 16 h. 330,000 compounds, 0.33% hits. inhibition, % at 4 µM; in the data active = inhibition above about 35%
Jurkat NFkB conf = inhibitors of the PMA/ionomycin-induced NF-kB reporter in Jurkat cells, retest; shares compounds with Jurkat NFkB inh; Jurkat NF-kB luciferase, 16 h; inhibition, % at 4 µM; 2,700 compounds, 27% hits; AID 435020;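 active = inhibition reaching about 45% at 4 µM in either replicate, limit read from the data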;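 also: plate controls were PMA/ionomycin stimulated DMSO wells for no effect and unstimulated DMSO wells for full effect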
Starred values were filed as active, the others as inactive; nt = not tested or not shown. Only some compounds are listed: those with a hit (about 2.3% of all), similar ones and a draw of the others.

SMILES	TRPM1 prom inh	Jurkat NFkB inh	Shn3 inh set2	LMP1 NFkB inh	Gli-Sufu antag	697 NFkB inh	Jurkat NFkB conf
CC(=O)Nc1ccc(S(=O)(=O)/N=C2\C(=O)c3ccccc3C([O-])=C2n2cc[n+](-c3ccccn3)c2)cc1	48	2	nt	39	-3	-1	nt
CC12CCC(=O)N1C(C(=O)NNC(=O)c1cccc(Cl)c1)CS2 (stereo not drawn)	-5	5	-2	4	-4	-11	nt
NC(=S)NN=Cc1cc(-c2cccc(N)c2)ccn1	nt	nt	76	21	nt	nt	nt
O=C(N/N=C/c1ccc2c(c1)OCO2)c1cccs1	-20	-72	-41	-25	-114	-95	nt
O=C1Nc2cc(C(=O)NCCCN3CCCC3)ccc2S/C1=C/c1cccc(Cl)c1	nt	nt	3	-38	nt	nt	nt
O=C(Nc1nc(-c2ccccn2)cs1)c1ccco1	6	3	35	10	-7	-12	nt
CCN(CC)C(=O)c1scc2c1OCCO2	-8	1	12	2	-15	-3	nt
N/C(=N\OC(=O)c1ccc2ccccc2c1)c1ccncc1	-89	-119	-15	-10	-63	-147	nt
COc1ccc(-c2ccc(C#N)c(OC)n2)cc1	5	-9	-3	-10	-9	-1	nt
CC(C)Nc1ccc(C(CC(N)=O)NC(=O)c2ccc(Br)cc2)cc1[N+](=O)[O-] (stereo not drawn)	-42	59*	10	20	-5	-3	45
COc1ccc(-n2c(SCC(=O)N3CCCC3)nc3ccccc3c2=O)cc1	nt	14	nt	nt	nt	25	nt
CC(=O)NC12CC3CC(C1)CC(C(=O)OCC(=O)c1ccc4c(c1)OCCO4)(C3)C2	-14	-164	-53	-26	-33	-8	-81
COc1ccccc1NC(CC(=O)c1ccccc1)C(=O)OCC(=O)c1ccc(F)cc1 (stereo not drawn)	-14	-173	-145	-36	-15	-168	-41
Cc1ccc(NC(=O)C(OC(=O)c2cnc(C)cn2)c2ccccc2)c([N+](=O)[O-])c1 (stereo not drawn)	-3	-16	-23	6	4	-7	nt
CC(=O)OCCNc1cc(N2CCN(C)CC2)c2noc3c2c1C(=O)c1ccccc1-3	nt	nt	0	-5	8	nt	nt
COc1ccc(NC(=O)C2Cc3c(-c4ccccc4Oc4ccccc4)ccnc3O2)cc1 (stereo not drawn)	nt	nt	16	nt	nt	nt	nt
Nc1c(C(=O)Nc2ccccc2)nnn1-c1ccc2c(c1)OCCO2	-25	-157	5	3	-84	-234	-100
CCOC(=O)CN1c2ccccc2NC(=O)CC1C (stereo not drawn)	-2	3	-9	-18	9	11	nt
CC(=O)Nc1ccc(S(=O)(=O)N2CCSc3ccccc32)cc1	0	56*	1	-1	-19	-79	49*
Cc1ccnc(NC(=O)c2ccc([N+](=O)[O-])s2)c1	29	-50	-50	-33	-13	-37	nt
CCOC(=O)N1CCC(N2C(=O)c3ccccc3C2Nc2cc(OC)c(OC)c(OC)c2)CC1 (stereo not drawn)	6	-10	8	7	10	16	nt
O=C1N=C(N2CCCCC2)S/C1=C\c1ccccc1F	-49	-38	-91	-13	-60	-36	nt
Cc1cc(N2CCN(Cc3cn(C)nc3-c3cccc(Cl)c3)CC2)cc(C)n1	10	62*	9	-12	10	-23	5
COc1ccc(NC(=O)C2CCN(S(=O)(=O)c3ccc(N4CCCC4=O)cc3)CC2)c(OC)c1	7	0	14	6	39	10	nt
Cc1ccc(-n2[nH]c(=O)c(-c3ccccn3)c2C)cc1	83*	58*	79	66*	16	-25	26
SMILES	TRPM1 prom inh	Jurkat NFkB inh	Shn3 inh set2	LMP1 NFkB inh	Gli-Sufu antag	697 NFkB inh	Jurkat NFkB conf
C/C(=N\N=C(N)N)c1ccc(C)c(C)c1	1	14	11	0	10	6	nt
COc1nc(-c2cccs2)cc(-c2ccc(C)cc2)c1C#N	7	57*	17	9	0	-29	19
CC(C)c1ccc(/C=C2\SC(=O)N(CC(=O)NCCCn3ccnc3)C2=O)cc1	-63	2	-33	-19	-55	-161	nt
O=C(O)c1ccc(Nc2ccc(F)c(F)c2)c([N+](=O)[O-])c1	8	-16	11	-8	25	1	nt
Cc1ccc(Nc2nc(N)nc(CCl)n2)c(C)c1	-14	90*	-109	33	68*	-152	4
C=CC[C@@H](CC(=O)N(CCO)Cc1ccccc1)C(=O)NC[C@@H](OC(=O)[C@@H](CC=C)Cc1ccc(F)cc1)c1ccccc1	10	8	9	2	9	4	nt

High-throughput results as filed in PubChem.
